Bioassay records (PubChem BioAssay)
MazEF act: activators of E. coli MazEF toxin-antitoxin RNase, primary screen, biochemical, fluorescence, uHTS. Endoribonuclease toxin MazF (Escherichia coli (strain K12)), P0AE70. FAM/BHQ RNA-DNA oligo cleavage fluorescence, 5 h. 0.32% of 350,000 active. AID 504720, 2011. activation, % at 20 µM; in the data active = activation above about 50%
Target sequence (P0AE70 whole entry, looked up): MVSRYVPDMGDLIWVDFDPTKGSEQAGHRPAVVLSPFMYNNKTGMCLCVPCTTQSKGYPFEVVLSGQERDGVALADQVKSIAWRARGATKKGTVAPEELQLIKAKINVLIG
DUSP3 inh: VHR1 phosphatase inhibitors, primary screen, biochemical, absorbance, uHTS; inhibition, % at 13.3 µM; 0.52% of 290,000 active; AID 1654, 2009; Dual specificity protein phosphatase 3 (Homo sapiens), P51452; recombinant VHR phosphatase, pNPP absorbance; in the data active = inhibition above about 50%
Target sequence (P51452 whole entry, looked up): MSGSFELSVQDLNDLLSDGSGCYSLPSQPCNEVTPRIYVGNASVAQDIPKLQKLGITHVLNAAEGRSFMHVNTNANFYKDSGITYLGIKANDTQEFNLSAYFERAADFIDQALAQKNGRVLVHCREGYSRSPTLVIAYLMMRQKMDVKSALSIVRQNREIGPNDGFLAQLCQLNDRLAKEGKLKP
BH1578 lux ind: inducers of Vibrio cholerae quorum light production without autoinducers, primary screen, BH1578 luxS cqsA deficient, single point; activation, % at 18.7 µM; 0.16% of 350,000 active; AID 588436, 2011; V. cholerae BH1578 lux reporter, luminescence, 6 h; in the data active = activation mostly above about 9.7%, no sharp cut-off
CCHF vOTU inh-1: CCHFV vOTU protease inhibitors, primary screen, biochemical, Pep-AMC substrate, fluorescence | inhibition, % at 11.5 µM | 0.55% of 370,000 active; also: 0% = vehicle wells with enzyme and 100% = no enzyme wells
Yp Topo-I inh: Yersinia pestis topoisomerase I inhibitors, primary screen, biochemical, cleavage product accumulation, plate reader, single point | Y. pestis Topo-I cleavage product accumulation | activity, % at 10 µM | 0.064% of 360,000 active | AID 504884, 2011; in the data active = activity above about 50%, passing the limit was not always enough
PrPC TRFRET: inhibitors of human cell surface prion protein PrPC, primary screen, cell-based, TR-FRET; Major prion protein (Homo sapiens), P04156; TR-FRET read-out; inhibition, % at 13.8 µM; 0.43% of 370,000 active; AID 720596, 2013; in the data active = inhibition above about 24%; also: 0% = median of the test wells and 100% = reference compound wells
CCHF vOTU inh-2: CCHFV vOTU protease inhibitors, confirmation, biochemical, Pep-AMC substrate, fluorescence; shares compounds with CCHF vOTU inh-1; Recombinant CCHFV vOTU; inhibition, % at 11.5 µM; 17% of 1,900 active
* hit, by the source's call; i = inactive; . = no result given. An excerpt weighted towards active compounds, which were near 1.8% of everything screened. Rule as the data show it, unless noted: active = inhibition above about 30%; inactive = the rest.

SMILES	MazEF act	DUSP3 inh	BH1578 lux ind	CCHF vOTU inh-1	Yp Topo-I inh	PrPC TRFRET	CCHF vOTU inh-2
O=S(=O)(N=C1C=CC(=NS(=O)(=O)c2ccccc2)c2ccccc21)c1ccccc1	-5	.	-9	72*	-1	2	68*
CCCCn1c(NS(=O)(=O)c2ccccc2)c(S(=O)(=O)c2ccc(C)cc2)c2nc3ccccc3nc21	4	18	0	108*	-7	-9	51*
CCCc1sc(N)nc1-c1ccc(C)cc1	17	-2	-8	33*	-10	-2	-15
Cc1ccc(S(=O)(=O)n2ccc3c(OCCOCCNCc4ccc(F)cc4)cccc32)cc1	13	3	i	9	4	-5	.
COc1ccc(C(=O)NC2CCCN(Cc3ccc(Cl)cc3)C2)c(OC)c1 (centres undefined)	9	-23	i	-1	46	11	.
CN(C(=O)COC(=O)COc1ccc2ccccc2c1)c1c(N)n(Cc2ccccc2)c(=O)[nH]c1=O	-1	.	-6	30*	-7	-5	-41
CCCN(CC(=O)Nc1cccc(Br)c1)CC(=O)Nc1ccc(F)c(F)c1F	-2	9	i	37*	17	14	-8
Cc1ccc(-c2nnc(SCC(=O)Nc3ccc(F)cc3F)n2Cc2ccco2)cc1	.	.	.	4	.	-2	.
Cc1cccc(C)c1NC(=O)C(c1ccccc1)N1CCC(Cc2ccccc2)CC1 (centres undefined)	.	.	.	-4	.	6	.
COC(=O)c1cc(C)nc2c1C(=O)C(=O)C=C2N1CCOCC1	-9	54*	0	107*	5	-16	109*
Cc1cc(=O)[nH]c(N/N=C/C=C/c2ccccc2)n1	0	1	0	35*	3	-1	-3
O=c1c(O)c(-c2ccc(O)cc2)oc2cc(O)cc(O)c12	7	.	0	31*	-4	-12	-2
CCOC(=O)C1=C(C)OC2(O)c3ccccc3C(=O)C12O (centres undefined)	8	-3	i	103*	2	4	19
CCN(C(=O)COC(=O)c1cccc(S(=O)(=O)N2CCOCC2)c1)C1CCS(=O)(=O)C1 (centres undefined)	-1	.	0	-3	-5	-4	.
CC1=C(C(=O)N2CCOCC2)CC(CC(=O)NCCCN(C)C)C(=O)N1Cc1ccc(F)cc1 (centres undefined)	.	.	.	37*	.	-5	-11
CCN(CC)c1nc(N)c2c(N)n(-c3ccccc3C)c(=S)c(C#N)c2c1C#N	5	-8	i	34*	12	11	39*
O=C(NCC(=O)N1CCOCC1)c1ccc(Cl)cc1	-2	2	-2	3	12	-4	.
COc1cccc(-c2cc(NC=O)c3ncc(-c4cccc(C(=O)N(C)C)c4)n3c2)c1	.	.	i	31*	19	-15	-11
O=c1[nH]ncc(N/N=C\c2cccnc2)c1Cl	4	13	1	-5	-4	-13	.
Cc1onc(-c2ccccc2)c1C(=O)Nc1nnc(C(C)(C)C)s1	7	33	i	6	-7	-2	.
Cc1cc(NC2=CC(=O)C(=O)c3ccccc32)no1	8	.	-2	81*	-1	-10	96*
CCCCNC(=O)c1nc(C2CCN(S(=O)(=O)c3csc(C(=O)O)c3)CC2)oc1-c1ccccc1	.	.	.	30*	.	-1	4
NC(=O)N/N=C/c1ccc(N2CCOCC2)s1	20	3	4	1	-5	-8	.
Cn1cc(C2(C)CCOc3ccccc32)c2ccccc21 (centres undefined)	.	.	.	2	.	-3	.
O=S(=O)(Nc1ccc(Cl)c(C(F)(F)F)c1)c1cnc[nH]1	4	-11	0	32*	6	9	-15
SMILES	MazEF act	DUSP3 inh	BH1578 lux ind	CCHF vOTU inh-1	Yp Topo-I inh	PrPC TRFRET	CCHF vOTU inh-2
O=C1C=C(Nc2ccc(O)cc2)C(=O)c2ccccc21	4	18	-1	12	-2	-60	.
C/C(Cl)=C\Cn1c(N2CCCCCC2)nc2c1c(=O)n(C)c(=O)n2C	0	-1	3	31*	3	9	-11
COc1ccc(OCc2cc(C(=O)N(Cc3nccn3C)C(C)C)no2)c2ccccc12	-2	6	-1	7	16	-4	.
COc1cc(/C=C2/C(=N)N3C(=NC2=O)SN=C3S(=O)(=O)C(C)C)ccc1OC(=O)c1ccco1	45	17	-5	3	10	1	.
O=C(C1=C(O)C(=O)N(CCN2CCOCC2)C1c1cccc([N+](=O)[O-])c1)c1cc2ccccc2o1 (centres undefined)	-14	.	-5	5	-4	4	.
COc1cc(/C=N/n2c(-c3cc(-c4ccccc4)n[nH]3)n[nH]c2=S)ccc1OCc1ccccc1	.	.	.	26	.	-12	.
Cc1ccccc1NC(=O)Cc1nc(COC(=O)C(C)C)cs1	6	10	i	-7	7	4	.
O=C1CC(Sc2nnc(-c3ccccc3)o2)C(=O)N1c1ccccc1 (centres undefined)	2	46	i	-14	1	6	.
CC(=O)[C@@H]1[C@@H]2C(=O)N(Cc3ccccc3)C(=O)[C@@H]2C2c3ccccc3C=CN21 (some centres undefined)	9	22	i	64*	15	-3	33*
Cc1ccc(CNC(=O)O[C@H]2CC[C@@]34CCCN3C(=O)CCC[C@H]4C2)o1	.	.	.	.	.	-4	.
CCOc1ccc(NC2=C(OC)C(=O)c3ccccc3C2=O)cc1	2	2	-1	62*	3	-2	10
CN(CCc1ccccc1)C(=O)c1ccc(NC(=O)Cc2ccc(NC(=O)C3CCCN(C(=O)C4CCCC4)C3)cc2)cc1 (centres undefined)	-4	.	i	1	23	10	.
Cc1nnc(N/N=C/c2ccco2)n1N	6	-2	0	89*	0	-13	-16
CC(=O)N[C@@H]1C[C@@H]2O[C@@H](CO)CC[C@@H]2O[C@@H]1CCc1ccc(C#CC2(O)CCCC2)cc1	.	.	.	0	.	7	.
CN(C(=O)c1cccc(NC(=O)C2CCN(C(=O)OC(C)(C)C)CC2)c1)C1CCCCC1	7	.	i	8	14	1	.
